Compounds with a hit are over-represented: about 1.9% of the library has one in this group of screens.
IEC-6 tox-1 = cytotoxicity in IEC-6 intestinal epithelial cells, primary screen, cytotoxicity control for KLF5 inhibitor project, cell-based, luminescence; IEC-6 cytotoxicity, luminescence viability; inhibition, % at 5 µM; actives 0.78% (n = 290,000); AID 1825, 2009;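 further: 0% = plate median of test compound wells and 100% = cytotoxic reference compound wells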
BaF3 parental = parental Ba/F3 cell viability inhibition, counter-screen for JAK2V617F inhibitor project, murine pro-B, CellTiter-Glo luminescence; inhibition, % at 5.6 µM; actives 1.1% (n = 220,000); CellTiter-Glo ATP luminescence;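 active means inhibition above a per-campaign cutoff, the mean inhibition of all tested compounds plus 3 SD, cut at about 27% in these data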;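 further: 0% = DMSO wells and 100% = JAK Inhibitor I control wells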
APP transl inh = inhibitors of APP translation via 5'UTR reporter, primary screen, APP 5'UTR luciferase, SH-SY5Y cells; SH-SY5Y APP 5'UTR-luciferase reporter, luminescence; inhibition, % at 2 µM; actives 0.82% (n = 190,000); AID 1285, 2008;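 active means inhibition above a set limit, derived from the sample mean plus 3 SD, cut at about 45% in these data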
KLF5 inh = KLF5 expression inhibitors, primary screen, DLD-1 cells, luminescence; DLD-1 KLF5 promoter-luciferase reporter; inhibition, % at 5 µM; actives 0.23% (n = 290,000);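 active means inhibition above a per-plate limit of that plate's mean compound inhibition plus 3 SD, cut at about 60% in these data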;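 further: 0% = DMSO wells and 100% = LY294002 at 200 µM; higher means less KLF5 promoter-driven luciferase light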
Ba/F3 V617F tox = reduced viability of JAK2V617F-dependent Ba/F3 cells, primary screen, JAK2V617F inhibitor project, cell-based, Ba/F3 EpoR-JAK2V617F, luminescence; AID 1446, 2008; ATP luminescence; inhibition, % at 5.6 µM; actives 1.1% (n = 220,000);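 active means inhibition above the campaign mean plus 3 SD over all tested compounds, cut at about 24% in these data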;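 further: cytokine-independent growth of Ba/F3 cells driven by EpoR plus mutant JAK2; 0% = DMSO-treated cells and 100% = JAK inhibitor I control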
BaF3 tox 2 = parental Ba/F3 cell viability inhibition, counter-screen for JAK2V617F inhibitor project, murine pro-B, CellTiter-Glo luminescence; shares compounds with Ba/F3 V617F tox; inhibition, % at 5.6 µM; actives 31% (n = 580); cells kept alive by added IL-3; AID 1520, 2009;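 active means cell growth inhibition above the hit limit set in the earlier mutant JAK2 cell screen, cut at about 27% in these data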;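 further: plate controls were DMSO-treated cells for no effect and JAK Inhibitor I control wells for full effect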
JAK2V617F conf = viability loss in Ba/F3 EpoR-JAK2V617F cells, confirmation, JAK2V617F inhibitor project, cell-based, luminescence, triplicate; inhibition, % at 5.6 µM; shares compounds with Ba/F3 V617F tox; CellTiter-Glo luminescence; actives 66% (n = 580);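 active means mean inhibition above the hit cutoff derived in the earlier primary screen, cut at about 25% in these data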;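 further: 0% = DMSO-treated cells and 100% = JAK inhibitor I control wells; higher means lower luminescence from reduced cell ATP and viability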
KLF5 inh confirm = KLF5 expression inhibitors, confirmation, DLD-1 cells, luminescence. shares compounds with KLF5 inh. DLD-1 KLF5 promoter firefly luciferase reporter. inhibition, % at 4 µM. actives 79% (n = 610);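 active means inhibition above a set limit taken from the earlier primary screen, cut at about 63% in these data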;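 further: 0% = DMSO wells and 100% = LY294002 at 200 µM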
IEC-6 tox-2 = cytotoxicity in rat IEC-6 cells, cytotoxicity control for KLF5 inhibitor project, cell-based, luminescence, triplicate; actives 56% (n = 610); inhibition, % at 4 µM; shares compounds with KLF5 inh; IEC-6 rat intestinal cells, viability luminescence; in the data active means inhibition above about 23%;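 further: cells exposed to compounds for 48 hours before viability read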
IEC-6 cytotox cf = cytotoxic compounds in IEC-6 epithelial cells, confirmation, cytotoxicity control, cell-based, luminescence | shares compounds with IEC-6 tox-1 | IEC-6 rat intestinal epithelial viability | inhibition, % at 5 µM | actives 63% (n = 1,900);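 further: 0% = vehicle and 100% = reference cytotoxic drug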
* marks the source's active call; other numbers are inactive results; x = no result given. Unless noted, no stated cut-off is given here; in the data, active means inhibition above about 22%; inactive means the rest.

SMILES	IEC-6 tox-1	BaF3 parental	APP transl inh	KLF5 inh	Ba/F3 V617F tox	others
Cc1nc2cc(-c3ccccc3)sc2c(=O)n1N	16	24	26	65*	25*	BaF3 tox 2=48*;JAK2V617F conf=37*
Cc1ccc(CSc2ccc(-c3cccs3)nn2)cc1	0	-1	-66	-17	-1
CC(C)Cn1c(C(C)C)nc([N+](=O)[O-])c1S(=O)(=O)c1ccc(F)cc1	0	6	-15	-12	13
O=C(NCCN1CCOCC1)c1ccncc1	-8	1	-14	3	-1
Cc1ccc(-n2ncc3c(=O)n(CC(=O)N4CCN(c5ccccc5)CC4)cnc32)cc1C	3	0	-22	-11	-4
O=C(Cc1ccc(N2CCNC2=O)cc1)N1CCCC(Nc2ccc(F)c(F)c2)C1 (stereo unspecified)	48*	x	x	67*	x	KLF5 inh confirm=69*;IEC-6 tox-2=62*;IEC-6 cytotox cf=35*
O=C(OCC(=O)N1CCOCC1)c1ccc(Cl)cc1[N+](=O)[O-]	8	x	x	-56	x
N#C/C(=C\c1ccc(N2CCOCC2)o1)c1nc2ccccc2[nH]1	-3	2	-156	-8	1
Cc1cc(NC(=O)CSc2nc(-c3ccco3)cc(C(F)(F)F)n2)no1	46*	5	18	39	61*	BaF3 tox 2=48*;JAK2V617F conf=90*
COc1ccc(-c2nsc3c(N4CCCCC4)ncnc23)cc1	2	1	-98	-24	-4
Cc1csc(C(=O)O)c1NC(=O)c1cccc([N+](=O)[O-])c1	-3	3	-6	7	1
CCCS(=O)(=O)c1nnnn1-c1cccc(OC)c1	33*	5	62*	5	39*	BaF3 tox 2=76*;JAK2V617F conf=99*;IEC-6 cytotox cf=48*
COc1ccc(CCNC(=O)C(=O)NCC2OCCN2S(=O)(=O)c2cc(F)ccc2F)cc1OC (stereo unspecified)	-3	x	x	-22	x
Cc1ccc(COC(=O)c2cc([N+](=O)[O-])ccc2N2CCOCC2)cc1	87*	x	x	83*	x	KLF5 inh confirm=84*;IEC-6 tox-2=74*;IEC-6 cytotox cf=61*
C=CCOC(=O)c1[nH]c2c(c1C)C(=O)CC(c1ccco1)C2 (stereo unspecified)	89*	84*	96*	90*	82*	KLF5 inh confirm=84*;IEC-6 tox-2=60*;IEC-6 cytotox cf=56*
NNC(=O)CCc1c[nH]c2ccccc12	2	1	-2	-21	-3
Cc1c(C(=O)NCc2ccc3c(c2)OCO3)oc2ccc(Br)cc12	-1	0	8	-9	-5
O=C(Nc1nc(-c2ccc(Cl)cc2Cl)cs1)C1CCCO1 (stereo unspecified)	-1	0	1	-26	28*	BaF3 tox 2=-1;JAK2V617F conf=2
CCOC(=O)C(=NC1CCCCC1)NNc1cccc(C(F)(F)F)c1	8	2	-7	-17	36*	BaF3 tox 2=0;JAK2V617F conf=3
COc1cc(OC)cc(N2C(=O)CSCC2=O)c1	-5	-2	x	-15	-1
O=C(COc1ccc(Cl)cc1Br)NC(=O)NCc1ccccc1	9	4	-10	9	3
CCN(CC)CCn1c(=N)n(CC(O)COc2cccc(C)c2)c2ccccc21 (stereo unspecified)	0	12	0	-12	13
CCOCCCNC(=O)/C(C#N)=C/c1cc(Br)c(O)c(Br)c1	24*	10	x	39	64*	BaF3 tox 2=14;JAK2V617F conf=55*;IEC-6 cytotox cf=10
COc1ccc(OC)c(NC(=O)c2nnn(Cc3ccccc3C)c2N)c1	7	20	-9	32	24*	BaF3 tox 2=37*;JAK2V617F conf=30*
COc1ccc(C)cc1Nc1c2c(nc3ccccc13)CCC2	88*	x	x	62*	x	KLF5 inh confirm=87*;IEC-6 tox-2=70*;IEC-6 cytotox cf=55*
SMILES	IEC-6 tox-1	BaF3 parental	APP transl inh	KLF5 inh	Ba/F3 V617F tox	others
Cc1c(NC(=O)c2ccc(NC(=O)C3CC3)cc2)cccc1C(=O)O	-12	x	x	-22	x
COc1ccc(-c2cnc3c(c2)CCC3(C#N)C#N)cc1	70*	9	62*	19	38*	BaF3 tox 2=1;JAK2V617F conf=78*;IEC-6 cytotox cf=6
Cc1ccc(OCCN2C(=O)C(=O)c3cc(C)ccc32)cc1	91*	7	84*	-32	25*	BaF3 tox 2=57*;JAK2V617F conf=99*;IEC-6 cytotox cf=46*
Brc1ccc(-c2nnc3sc(CN4CCC5(CC4)OCCO5)cn23)cc1	3	6	-13	-23	4
NC(N)=Nc1nc(-c2ccccc2)c2ccccc2n1	6	2	-19	3	3
O=C(Nc1ccccc1)C1=C(c2ccccc2)S(=O)(=O)CCS1(=O)=O	28*	1	87*	24	85*	BaF3 tox 2=66*;JAK2V617F conf=100*;IEC-6 cytotox cf=24*
CCCCCN1C=CC(=C2C(=O)c3ccccc3C2=O)C=C1	19	24	54*	95*	24*	BaF3 tox 2=34*;JAK2V617F conf=45*;KLF5 inh confirm=97*;IEC-6 tox-2=12
COc1cccc(-n2c(-c3cccc(S(=O)(=O)N(C)C)c3)n[nH]c2=S)c1	3	5	-8	-11	1
Cc1ccc(NC(=O)c2ccc(=O)[nH]c2)cc1S(=O)(=O)N1CCCCC1	-4	-5	x	9	0
O=C1C=C(Nc2ccc(O)cc2)C(=O)c2ccccc21	25*	3	x	-128	49*	BaF3 tox 2=23;JAK2V617F conf=76*;IEC-6 cytotox cf=7
CSc1cccc(NC(=O)c2cnn3ccccc23)c1	-2	-3	x	-154	-2
COc1ccccc1N(C(=O)CCl)c1cn(C(C)=O)c2ccccc12	57*	-1	x	-7	75*	BaF3 tox 2=4;JAK2V617F conf=87*;IEC-6 cytotox cf=23*
C(=N\Nc1nc2ccccc2[nH]1)/c1ccccn1	9	26	-72	86*	31*	BaF3 tox 2=24;JAK2V617F conf=36*;KLF5 inh confirm=70*;IEC-6 tox-2=46*
COc1ccccc1C1CC(c2ccccc2)=NN1C(=S)Nc1ccccc1 (stereo unspecified)	10	2	-10	-11	-1
CC(C)C(=O)Nc1ccc(C(=O)NCc2cccnc2)cc1	62*	20	-21	-25	60*	BaF3 tox 2=35*;JAK2V617F conf=99*;IEC-6 cytotox cf=23*
CCc1c(C)nc2ncnn2c1NCCc1ccc(OC)c(OC)c1	1	7	8	-12	-1
Cc1cc(C(F)(F)F)nc(SCC(=O)NC2CCCCC2)n1	-3	x	x	-32	x
COc1cccc(/C=N/NC(=O)C(=O)N/N=C/c2cccc(OC)c2O)c1O	4	1	1	-5	-1

Source: PubChem (several laboratories)
